Reference: PubChem BioAssay (NCATS)
Values joined by “and” are separate entries in the source; they are usually repeats but may differ in a detail not shown here. Identical values can stand only once. Results filed as inconclusive are left out. More than one record can exist for a structure, and the calls need not agree. Active and inactive are the calls of the source. Unless noted, calls come from the whole dose curve; as a rule, active = well fitted curve in the direction sought with a large enough effect; inconclusive = small, poorly fitted or top-dose-only effect, or another doubt; inactive = no such curve, though single readings can be large; an effect the other way counts as inactive or inconclusive.

Assays:
[1] = qHTS assay for small molecule agonists of the antioxidant response element (ARE) signaling pathway (AID 651741; active = well fitted activation curve with a large enough effect in the signal ratio; the % refers to the signal ratio; note: potency is the fitted concentration of half-maximal effect; for activation: % of control where 0% means no effect)
Procedure, shortened: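 Compounds in DMSO are pinned onto HepG2 ARE-bla cells (2,000/well) that were preincubated 5 h; plates stay 16 h at 37 C, then beta-lactamase activity is detected with LiveBLAzer B/G substrate by fluorescence.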

[2] = qHTS assay for small molecule activators of the p53 signaling pathway (AID 651743; active = well fitted activation curve with a large enough effect in the signal ratio, not every such curve was filed as active; the % refers to the signal ratio; note: potency is the fitted concentration of half-maximal effect; for activation: series mostly up to about 92 µM; % of control where 0% means no effect); conditions: HCT-116 p53RE-bla, beta-lactamase FRET ratio, 16 h; activation: stronger effect = higher value
Procedure, shortened: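 Cell-based beta-lactamase reporter (p53 response elements, HCT-116 background). After a 5-hour preincubation, cells received compound for 16 hours at 37 C; substrate development ran 2 hours at room temperature.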

[3] = qHTS assay to identify small molecules that stimulate interleukin-8 (IL-8) secretion (AID 651758; active = well fitted activation curve with a large enough effect in the signal ratio; the % refers to the signal ratio; note: 0% is about no effect)
Procedure, shortened: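 THP-1, 2000 cells/well; cpd 16 h, 37 C; add cryptate + XL665 anti-IL-8 Abs; RT 1-3 h; TR-FRET read.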

[4] = qHTS assay for environmental chemicals that activate the Aryl hydrocarbon Receptor (AhR) signaling pathway (AID 651777); conditions: 1A2-DRE human hepatoma cells, luciferase, 24 h; activation: stronger effect = higher value; note: % of control where 0% means no effect; nearly all actives have a fitted effect of over 15% in size
Procedure, shortened: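 Concentration–response screening used 1,200 1A2-DRE cells per well, 24 hr compound exposure (37 C, 5% CO2), and One-Glo luminescence as the AhR-driven CYP1A2 reporter signal.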

[5] = target: Peroxisome proliferator-activated receptor alpha (Homo sapiens) (UniProt Q07869); assay: qHTS assay for small molecule agonists of the peroxisome proliferator-activated receptor alpha (PPARalpha) signaling pathway (AID 651778); conditions: PathHunter PPARalpha complementation, chemiluminescence, 6 h; max response: stronger effect = higher value; note: potency is the fitted concentration of half-maximal effect; for max response: % of control where 0% means no effect
Procedure, shortened: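 Cells plated at 2,000/well and held overnight at 37 C, 5% CO2, then compound added by pin tool for 6 hr; after PathHunter detection reagent and 60 min at room temperature, chemiluminescence from enzyme complementation was read.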

[6] = target: Nuclear receptor ROR-gamma (Homo sapiens) (UniProt P51449); assay: qHTS assay for small molecule antagonists of the retinoid-related orphan receptor gamma (ROR-gamma) signaling pathway (AID 651802);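 note: luciferase reporter luminescence driven by ROR response element; series mostly up to about 92 µM; % is set by controls: 0 for no effect and ±100 for the full control effect; nearly all actives have a fitted effect of over 60% in size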
Procedure, shortened: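 CHO, TET-inducible ROR + RORE-LUC reporter, 1536-well qHTS. Compound pinned, doxycycline added, 16hr 37C/5% CO2. ONE-Glo, 30 min RT, luminescence; signal drop scored as antagonism.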

[7] = qHTS assay for small molecule agonists of the antioxidant response element (ARE) signaling pathway measured by Nrf2-dependant transcriptional activity (AID 720636; active = well fitted curve in the direction sought with a large enough effect in the repeat runs; an effect the other way counts as inactive or inconclusive;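 note: HepG2 cells with an ARE-driven luciferase reporter; % of control where 0% means no effect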)
Procedure, shortened: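 Attachment 6 hr at 37 C, then compound versus DMSO vehicle for 16 hr in ARE-luc HepG2 cells (1% dialyzed FBS); luminescence recorded 30 min after ONE-Glo addition at room temperature.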

[8] = qHTS assay for small molecule antagonists of the retinoid-related orphan receptor gamma (ROR-gamma) signaling pathway - cell viability counter screen (AID 720652; active = well fitted curve in the direction sought with a large enough effect in the repeat runs; an effect the other way counts as inactive or inconclusive;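 note: series mostly up to about 92 µM; compound exposure lasted 16 hr before ATP read; % is set by controls: 0 for no effect and ±100 for the full control effect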)
Procedure, shortened: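 Luminescence from CellTiter-Glo after 30 min at room temperature reported cellular ATP as the cytotoxicity measure. Cells were the CHO reporter line with doxycycline-induced ROR-gamma expression, exposed to compound for 16 hr at 37 C.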

[9] = qHTS assay for small molecule agonists of the antioxidant response element (ARE) signaling pathway measured by Nrf2-dependant transcriptional activity - cell viability counter screen (AID 720653; active = well fitted curve in the direction sought with a large enough effect in the repeat runs; an effect the other way counts as inactive or inconclusive; note: potency is the fitted concentration of half-maximal effect; for max response: % is set by controls: 0 for no effect and ±100 for the full control effect); conditions: ARE-bla HepG2 viability, CellTiter-Glo ATP luminescence, 16 h; max response: stronger effect = lower value
Procedure, shortened: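 ARE-bla HepG2 cells (2,000/well) rested 5 hrs at 37C/5% CO2, then exposed to compounds in DMSO for 16 hrs. Viability was read in the same wells as intracellular ATP by luminescence, 30 min at room temperature after reagent addition.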

[10] = Cell Proliferation Assay against the TMD8 Cell Line (Caspase readout at 16 hrs) (AID 651712); note: potency is the fitted concentration of half-maximal effect
Procedure, shortened: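 TMD8 cells (500/well) in phenol-red-free RPMI with glutamine, 5% FBS, were exposed to compounds for 16 h at 37 °C. Caspase 3/7 activation was read by Caspase-Glo luminescence; percent activity normalised to DMSO (0%) and 9.2 uM bortezomib final (100%).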

[11] = qHTS assay for small molecule activators of the nuclear factor-kappa B (NF-kB) signaling pathway (AID 651749; active = well fitted activation curve with a large enough effect in the signal ratio; the % refers to the signal ratio; note: series mostly up to about 77 µM; % of control where 0% means no effect); conditions: NF-kB-bla ME-180 cells, beta-lactamase FRET ratio, 16 h; stronger effect = higher value
Procedure, shortened: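 Screening used 2,000 ME-180 reporter cells per well exposed to pinned compound (23 nL) or DMSO; after 16 hr at 37C, beta-lactamase expression under NF-kB control was assessed through FRET.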

[12] = target: Arylsulfatase A (Homo sapiens) (UniProt P15289); assay: qHTS screen for enhancers of Arylsulfatase A (ASA1): LOPAC Validation Assay (AID 720538); note: potency is the fitted concentration of half-maximal effect
Procedure, shortened: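 Enhancer assay in patient-derived MLD fibroblasts carrying ASA-I179S: 48 h compound exposure at 37 C, then 14 h room-temperature pNCS turnover (0.5 mM final) in lysis buffer. Read by fluorescence at 525/598 nm after NaOH stop.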

[13] = qHTS for compounds that reverse cellular toxicity of Amyloid beta (A-beta) peptide in yeast: LOPAC Validation Assay (AID 720559);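 note: plate controls were DMSO for no effect and equimolar ferric chloride plus clioquinol rescue for full effect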
Procedure, shortened: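 Rescue of A-beta toxicity was scored as yeast growth by 600 nm absorbance after 48 hr at 30 C with compound. Normalization used DMSO (negative) and equimolar ferric chloride plus clioquinol (positive).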

[14] = qHTS for Activators of Parkin Expression: LOPAC Validation Assay (NLuc Reporter) (AID 720572;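 note: 0% = DMSO and 100% = positive control compound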)
Procedure, shortened: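 Neuronal line stably carrying a FLuc/NLuc coincidence reporter under the Parkin promoter, seeded 24 h, then dosed in 7-point series for 24 h at 37 C. NLuc luminescence read after FLuc; normalized to DMSO and positive control (100%).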

[15] = target: T1, Hexokinase-4 (Homo sapiens) + Glucokinase regulatory protein (Homo sapiens) (UniProt P35557+Q14397); assay: qHTS assay for inhibitors of recombinant human GCK-GKRP interaction: Diaphorase-coupled assay (AID 743205)
Procedure, shortened: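 A kinetic fluorescence read (Ex 525/Em 590 nm, every minute for 30 minutes) tracked resorufin from a G6PDH-diaphorase coupled GCK reaction. It contained 10 nM GST-GCK, 10 nM FLAG-GKRP, 5 mM glucose, 0.4 mM ATP in Hepes pH 7.6. Normalized to with/without-enzyme DMSO controls.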

[16] = target: T1, Hexokinase-4 (Homo sapiens) + Glucokinase regulatory protein (Homo sapiens); assay: qHTS assay for inhibitors of recombinant human GCK-GKRP interaction: ADP-Glo assay (AID 743206);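 note: plate controls were DMSO plus enzyme for no effect and no enzyme for full effect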
Procedure, shortened: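 GST-GCK and FLAG-GKRP (15 nM each in the dispensed mix, with 2 uM S6P) react with 0.4 mM ATP and 5 mM glucose (final) in Hepes pH 7.6 for 60 min at room temperature. ADP is measured by ADP-Glo luminescence.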

[17] = qHTS assay for small molecule disruptors of the mitochondrial membrane potential - 1 hr assay (AID 651754; calls by dose curve; note: % is set by controls: 0 for no effect and ±100 for the full control effect; nearly all actives have a fitted effect of over 35% in size)
Procedure, shortened: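 HepG2, 2,000 cells/well, overnight attachment; cpd or DMSO 1 hr, 37C/5% CO2; Mito-MPS dye 30 min, 37C; fluorescence monomer (490/535) and aggregate (540/590).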

[18] = qHTS assay for small molecule disruptors of the mitochondrial membrane potential - 5 hr assay (AID 651755; calls by dose curve; note: % is set by controls: 0 for no effect and ±100 for the full control effect; nearly all actives have a fitted effect of over 40% in size)
Procedure, shortened: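 HepG2 cells, attached overnight at 37C, were exposed to compound or DMSO for 5 hr at 37C, 5% CO2. Mito-MPS dye was then added for 30 min, and fluorescence read at 490/535 nm (monomers) and 540/590 nm (aggregates).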

[19] = target: Tyrosine-protein kinase Yes (Homo sapiens) (UniProt P07947); assay: qHTS for small molecule inhibitors of Yes1 kinase: Primary Screen (AID 686947);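 note: plate controls were DMSO with enzyme for no effect and no-enzyme DMSO wells for full effect; nearly all actives have a fitted effect of over 60% in size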
Procedure, shortened: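 Yes1 (4 nM) preincubated 20 min with compound, then 60 min room-temperature reaction with 0.1 mM ATP and 0.3 mg/mL poly(E4Y) in pH 7.5 Tris, 10 mM MgCl2. ADP measured by ADP-Glo luminescence, normalised to enzyme/no-enzyme controls.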

Sequence of Peroxisome proliferator-activated receptor alpha (Homo sapiens) (Q07869 whole entry, looked up): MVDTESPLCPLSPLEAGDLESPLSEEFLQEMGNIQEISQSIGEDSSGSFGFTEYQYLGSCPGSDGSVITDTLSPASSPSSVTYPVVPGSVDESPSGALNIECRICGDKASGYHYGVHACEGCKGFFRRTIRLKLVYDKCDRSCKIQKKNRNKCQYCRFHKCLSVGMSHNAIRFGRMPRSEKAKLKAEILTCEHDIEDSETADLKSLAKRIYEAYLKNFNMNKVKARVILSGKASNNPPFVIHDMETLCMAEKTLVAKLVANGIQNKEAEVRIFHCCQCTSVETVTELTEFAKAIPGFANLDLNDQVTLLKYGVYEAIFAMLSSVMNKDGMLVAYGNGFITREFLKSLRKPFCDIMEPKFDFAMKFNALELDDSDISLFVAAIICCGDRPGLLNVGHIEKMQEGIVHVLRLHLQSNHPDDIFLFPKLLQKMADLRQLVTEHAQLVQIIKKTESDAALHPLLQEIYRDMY
T1 sequence (P35557 whole entry, looked up): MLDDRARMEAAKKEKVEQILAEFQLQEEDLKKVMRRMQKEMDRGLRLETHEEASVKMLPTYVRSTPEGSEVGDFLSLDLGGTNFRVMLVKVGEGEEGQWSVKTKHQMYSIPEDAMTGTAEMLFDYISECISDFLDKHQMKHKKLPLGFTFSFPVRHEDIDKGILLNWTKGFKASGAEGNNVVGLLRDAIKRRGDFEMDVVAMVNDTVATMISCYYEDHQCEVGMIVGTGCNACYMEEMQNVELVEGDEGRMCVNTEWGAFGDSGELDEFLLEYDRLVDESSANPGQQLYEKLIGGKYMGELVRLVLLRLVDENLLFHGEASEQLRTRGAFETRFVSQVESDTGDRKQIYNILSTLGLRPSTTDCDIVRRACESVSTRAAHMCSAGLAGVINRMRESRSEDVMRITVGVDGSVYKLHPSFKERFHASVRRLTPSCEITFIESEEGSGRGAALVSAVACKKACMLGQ
T1 sequence (Q14397 whole entry, looked up): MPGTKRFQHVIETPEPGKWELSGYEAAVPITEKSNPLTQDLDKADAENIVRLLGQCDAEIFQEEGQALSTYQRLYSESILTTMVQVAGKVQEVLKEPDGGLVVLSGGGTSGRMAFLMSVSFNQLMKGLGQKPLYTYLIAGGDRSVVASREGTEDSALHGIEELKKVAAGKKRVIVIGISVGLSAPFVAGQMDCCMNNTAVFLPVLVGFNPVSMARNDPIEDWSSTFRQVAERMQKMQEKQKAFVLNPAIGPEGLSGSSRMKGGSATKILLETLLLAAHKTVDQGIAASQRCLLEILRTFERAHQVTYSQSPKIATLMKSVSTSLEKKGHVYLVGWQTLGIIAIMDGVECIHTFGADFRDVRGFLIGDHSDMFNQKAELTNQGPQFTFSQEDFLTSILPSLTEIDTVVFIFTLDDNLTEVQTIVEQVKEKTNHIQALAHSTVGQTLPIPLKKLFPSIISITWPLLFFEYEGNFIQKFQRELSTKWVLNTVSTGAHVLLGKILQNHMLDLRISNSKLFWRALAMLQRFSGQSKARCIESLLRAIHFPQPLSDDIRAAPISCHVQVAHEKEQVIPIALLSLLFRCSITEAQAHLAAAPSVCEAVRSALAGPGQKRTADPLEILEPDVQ
Sequence of Arylsulfatase A (Homo sapiens) (P15289 whole entry, looked up): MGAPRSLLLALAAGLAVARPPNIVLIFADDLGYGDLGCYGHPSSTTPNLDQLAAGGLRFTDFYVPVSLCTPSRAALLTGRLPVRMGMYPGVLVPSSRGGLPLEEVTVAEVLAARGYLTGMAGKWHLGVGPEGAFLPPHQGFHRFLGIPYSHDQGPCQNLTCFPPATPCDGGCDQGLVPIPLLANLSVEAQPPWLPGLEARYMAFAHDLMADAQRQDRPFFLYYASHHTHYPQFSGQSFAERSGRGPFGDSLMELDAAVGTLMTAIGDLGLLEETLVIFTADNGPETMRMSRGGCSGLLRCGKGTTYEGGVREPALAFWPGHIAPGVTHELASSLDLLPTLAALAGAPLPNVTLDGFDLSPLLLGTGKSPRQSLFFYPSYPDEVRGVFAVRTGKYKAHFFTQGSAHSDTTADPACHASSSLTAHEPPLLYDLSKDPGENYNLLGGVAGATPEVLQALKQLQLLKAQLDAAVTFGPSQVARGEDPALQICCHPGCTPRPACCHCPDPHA
Sequence of Nuclear receptor ROR-gamma (Homo sapiens) (P51449 whole entry, looked up): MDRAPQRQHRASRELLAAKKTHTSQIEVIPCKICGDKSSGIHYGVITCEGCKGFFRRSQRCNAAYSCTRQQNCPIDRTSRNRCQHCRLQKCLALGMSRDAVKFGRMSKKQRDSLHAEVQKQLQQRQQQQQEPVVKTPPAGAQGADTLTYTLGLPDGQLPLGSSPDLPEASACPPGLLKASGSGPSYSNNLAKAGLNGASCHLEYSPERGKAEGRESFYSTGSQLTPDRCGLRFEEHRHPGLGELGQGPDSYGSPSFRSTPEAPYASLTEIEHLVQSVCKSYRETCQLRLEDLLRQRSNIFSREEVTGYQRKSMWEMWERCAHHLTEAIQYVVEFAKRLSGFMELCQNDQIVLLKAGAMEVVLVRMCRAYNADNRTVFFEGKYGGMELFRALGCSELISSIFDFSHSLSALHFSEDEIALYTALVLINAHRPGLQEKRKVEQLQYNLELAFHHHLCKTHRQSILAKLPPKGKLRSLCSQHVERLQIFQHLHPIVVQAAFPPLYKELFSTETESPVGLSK
Sequence of Tyrosine-protein kinase Yes (Homo sapiens) (P07947 whole entry, looked up): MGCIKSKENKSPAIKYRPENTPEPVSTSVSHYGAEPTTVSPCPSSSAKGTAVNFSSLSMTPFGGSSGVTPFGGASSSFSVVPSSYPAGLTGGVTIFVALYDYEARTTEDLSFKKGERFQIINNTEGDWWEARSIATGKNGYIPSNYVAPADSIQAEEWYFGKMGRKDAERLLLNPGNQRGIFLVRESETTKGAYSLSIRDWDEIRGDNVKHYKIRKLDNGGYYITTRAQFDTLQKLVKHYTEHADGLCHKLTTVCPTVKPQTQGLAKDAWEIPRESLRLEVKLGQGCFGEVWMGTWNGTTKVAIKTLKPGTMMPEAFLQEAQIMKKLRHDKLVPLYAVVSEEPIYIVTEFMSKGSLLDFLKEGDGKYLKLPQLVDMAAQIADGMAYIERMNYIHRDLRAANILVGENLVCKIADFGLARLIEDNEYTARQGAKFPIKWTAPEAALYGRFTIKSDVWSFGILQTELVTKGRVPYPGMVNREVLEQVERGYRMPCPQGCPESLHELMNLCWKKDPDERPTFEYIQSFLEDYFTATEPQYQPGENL

Oc1ccccc1-c1ccccc1
inactive: activation [2] -2.94% and -3.63% and -0.39% | Potency [3] | activation [4] 0.277% [middle of 4 runs] | max response [5] -2.25% and -0.4% and 12.1% | Potency [6] | Potency [7] | Potency [8] | max response [9] -12.4% and -2.58% and -3.94%
active: Potency [1] 54.5 µM and 398 µM and 30.6 µM | Potency [9] 251 µM

COc1cc([C@@H]2c3cc4c(cc3[C@H](O)[C@H]3COC(=O)[C@H]23)OCO4)cc(OC)c1OC
active: Potency [10] 0.0037 µM

NCC(O)c1ccc(O)cc1 (configuration not stated)
inactive: Potency [1] | activation [2] -5.43% | activation [11] -2.66% | Potency [3] | activation [4] -0.493% | max response [5] -2.88% | Potency [6] | Potency [12] | outcome [13] | outcome [14] | Potency [7] | Potency [8] | max response [9] -9.13% | outcome [15] | outcome [16]

C[C@]12C/C(=C/O)C(=O)C[C@@H]1CC[C@@H]1[C@@H]2CC[C@@]2(C)[C@H]1CC[C@]2(C)O
inactive: activation [2] 23.1% | Potency [17] | Potency [18] | Potency [3] | activation [4] 1.36% and 0.159% | max response [5] -0.191% and -0.334% | max response [9] 3.17% and 10.2%
active: Potency [1] 6.86 µM and 7.5 µM

Fc1ccc(C(OCCN2CCN(CCCc3ccccc3)CC2)c2ccc(F)cc2)cc1
inactive: outcome [13] | outcome [14] | outcome [15] | outcome [16]

O=c1[nH]cc(F)c(=O)[nH]1
active: Potency [2] 3.98 µM
inactive: outcome [13]

O=NN(CCCl)C(=O)NCCCl
inactive: Potency [12]

CC(=O)[C@H]1CC[C@H]2[C@@H]3CC[C@H]4C[C@](C)(O)CC[C@]4(C)[C@H]3CC[C@]12C
inactive: outcome [13] | outcome [14] | outcome [15] | outcome [16]

Cc1ncc(CNC(=O)N(CCCl)N=O)c(N)n1
inactive: outcome [13] | outcome [14] | outcome [15] | outcome [16]

Cc1ccc(S(=O)(=O)N[C@@H](CCCCN)C(=O)CCl)cc1
active: Potency [12] 3.01 µM
inactive: outcome [13] | outcome [14] | outcome [15] | outcome [16]

Cc1c(OCC(F)(F)F)ccnc1CS(=O)c1nc2ccccc2[nH]1 (configuration not stated)
inactive: outcome [13]

c1ccc2c(c1)OCC(C1=NCCN1)O2 (configuration not stated)
inactive: Potency [12] | outcome [13] | outcome [14] | outcome [15] | outcome [16]

O=c1[nH]c2ccccc2n1C1CCN(CCCC(c2ccc(F)cc2)c2ccc(F)cc2)CC1
active: Potency [9] 50.1 µM
inactive: activation [4] 1.32% | max response [5] -0.751% | Potency [12] | Potency [7] | outcome [15] | outcome [16]

C[C@]12CC[C@@H]3c4ccc(O)cc4C[C@@H](CCCCCCCCCS(=O)CCCC(F)(F)C(F)(F)F)[C@H]3[C@@H]1CC[C@@H]2O (some centres not stated)
inactive: Potency [12]

CC[C@@H](CO)NC(=O)[C@@H]1C=C2c3cccc4c3c(cn4C)C[C@H]2N(C)C1
inactive: Potency [12] | outcome [13] | outcome [14] | outcome [16]

NCC1(CC(=O)O)CCCCC1
inactive: Potency [12] | outcome [13] | outcome [14] | outcome [15] | outcome [16]

CC(C)(C)CC(C)(C)c1ccc(O)cc1
active: Potency [5] 25.1 µM
inactive: activation [2] 1.12% | Potency [7] | max response [9] -9.38%

CCCN1CCC[C@@H]2Cc3[nH]ncc3C[C@H]21
inactive: Potency [12] | outcome [13] | outcome [14] | outcome [15] | outcome [16]

NN=C(N)N
inactive: Potency [12] | outcome [13] | outcome [14] | outcome [15] | outcome [16]

CC1=C2C[C@@H]3[C@@H](CC=C4C[C@@H](O)CC[C@@]43C)[C@@H]2CC[C@]12O[C@H]1C[C@H](C)CN[C@H]1[C@H]2C
inactive: Potency [19]

CCC1(C2=NCCN2)Cc2ccccc2O1 (configuration not stated)
inactive: Potency [12] | outcome [13] | outcome [14] | outcome [15] | outcome [16]
